# Reference: PubChem BioAssay
# Values joined by “and” are separate entries in the source; they are usually repeats but may differ in a detail not shown here. Identical values can stand only once. Active and inactive are the calls of the source. Unless noted, the rule behind the calls is not given here.
# Tests used:
# [1] = system: Wnt5a (protein binding on small-molecule microarray); experiment: Wnt5a binders on small-molecule microarray, primary screen, biophysical, 635/667 nm fluorescence (AID 1142); conditions: 635 nm fluorescence, higher = more signal;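 note: fluorescence read at 667 nm with signal to noise per printed feature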
# [2] = cell viability in Huh7 cells, primary screen, cytotoxicity control for HCV replication inhibitor project, CellTiter-Glo luminescence, basal, 48 h (AID 1143); conditions: Huh7 HCV replicon, higher = more signal, called active from +8 up or from −8 down;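 note: Huh7 hepatoma cells carrying a hepatitis C replication reporter with no stimulus; test concentration not given here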
# [3] = P. aeruginosa biofilm formation inhibitors, primary screen, PAO1 strain, BacTiter-Glo luminescence, LB-PBS (AID 1144); conditions: 12 h, higher = more signal
# [4] = CREB reporter modulators without forskolin, primary screen, cell-based, PC12, CRE-LacZ reporter, unstimulated (AID 1145); conditions: no forskolin, luminescence, 4.5 h, higher = more signal, called active from +8 up or from −8 down
# [5] = CREB reporter modulators under forskolin, primary screen, cell-based, PC12, CRE-LacZ reporter, forskolin-stimulated (AID 1146); conditions: luminescence, 4.5 h, higher = more signal, called active from +8 up or from −8 down;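 note: PC12 cells with 6xCRE LacZ reporter stimulated by forskolin 10 µM; beta-galactosidase reporter signal reflecting CREB driven transcription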
# [6] = target: Streptavidin (Streptomyces avidinii) (UniProt P22629); experiment: streptavidin binders on small-molecule microarray, primary screen, artefact control for SMM compound annotation, biophysical, 635/667 nm fluorescence (AID 1147); conditions: streptavidin binding, higher = more signal;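 note: signal reflects streptavidin binding to arrayed compounds as a control protein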
# Streptavidin (Streptomyces avidinii), sequence (P22629 whole entry, looked up): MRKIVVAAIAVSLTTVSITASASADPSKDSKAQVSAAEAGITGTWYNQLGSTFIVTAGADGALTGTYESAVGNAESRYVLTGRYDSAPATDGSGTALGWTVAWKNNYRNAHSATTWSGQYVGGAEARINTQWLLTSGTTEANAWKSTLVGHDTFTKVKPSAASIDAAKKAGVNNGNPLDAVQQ
# [7] = small-molecule binders of probe aInhba, primary screen, biochemical, small-molecule microarray, 635/667 nm fluorescence (AID 1148); conditions: higher = more signal;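 note: score merges 667nm spot fluorescence with signal-to-noise for antibody binding to printed compounds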
# Torsin-1A (Homo sapiens) [8] = target: Torsin-1A (Homo sapiens) (UniProt O14656); experiment: torsin A binders from cell lysate, primary screen, small-molecule microarray, wild-type, 635/667 nm (AID 1149); conditions: COS7 hTOR1A-WT lysate, 635 nm fluorescence, higher = more signal
# Torsin-1A (Homo sapiens), sequence (O14656 whole entry, looked up): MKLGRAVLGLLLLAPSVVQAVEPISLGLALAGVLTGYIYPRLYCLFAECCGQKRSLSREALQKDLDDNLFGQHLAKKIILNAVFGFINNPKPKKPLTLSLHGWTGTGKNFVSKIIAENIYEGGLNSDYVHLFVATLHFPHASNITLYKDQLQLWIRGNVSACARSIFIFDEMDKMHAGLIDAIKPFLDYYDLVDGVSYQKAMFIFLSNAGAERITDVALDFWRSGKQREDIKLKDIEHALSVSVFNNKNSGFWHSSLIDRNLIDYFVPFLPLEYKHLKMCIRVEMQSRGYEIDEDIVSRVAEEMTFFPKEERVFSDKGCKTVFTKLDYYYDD
# Torsin-1A (Homo sapiens) [9] = target: Torsin-1A (Homo sapiens) (UniProt O14656); experiment: small-molecule binders of mutant TOR1A in lysate, primary screen, cell lysate, small-molecule microarray, COS7 lysate, 635/667 nm fluorescence (AID 1150); conditions: COS7 hTOR1A mutant lysate, 635 nm fluorescence, higher = more signal;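 note: score pools 667 nm emission and signal to noise measuring lysate protein binding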
# [10] = system: Sonic hedgehog protein (Shh); experiment: small-molecule binders of Shh protein, primary screen, biochemical, small-molecule microarray, 635/667 nm fluorescence (AID 1151); conditions: small-molecule microarray binding, 635 nm fluorescence; higher = more signal;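 note: Shh protein binding to compounds spotted on small-molecule microarray slides; score combines spot fluorescence intensity with signal-to-noise across triplicate slides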
# [11] = E. coli DRC41 culture turbidity changes, primary screen, E. coli filamentation inducer project, strain DRC41, OD650, 48 h (AID 1152);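 note: E. coli MC1000 strain DRC41 lacking acrAB efflux pump and sulA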; conditions: E. coli DRC41 (acrAB sulA), higher = more signal, called active from +8 up or from −8 down
# [12] = small-molecule binders of probe aLefty1, primary screen, biochemical, small-molecule microarray, 635/667 nm fluorescence (AID 1153); conditions: higher = more signal;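 note: score merges spot fluorescence with signal-to-noise ratio from the scanned slide images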
# [13] = PSAC antagonists in infected red cells, primary screen, cell-based, P. falciparum Indochina, OD700, 1 h (AID 1154); conditions: P. falciparum Indochina infected RBC osmotic lysis, higher = more signal, called active from +8 up or from −8 down
# [14] = PSAC antagonists in infected red cells, primary screen, cell-based, P. falciparum Indochina, OD700, 2 h (AID 1155);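 note: lysis reports solute entry through the parasite surface anion channel PSAC; channel blockers reduce lysis of infected cells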; conditions: P. falciparum Indochina infected erythrocytes, osmotic lysis OD700; higher = more signal, called active from +8 up or from −8 down
# [15] = osmotic lysis modulators in infected erythrocytes, primary screen, PSAC antagonist project, cell-based, P. falciparum Indochina, OD700, 3 h (AID 1156); conditions: higher = more signal, called active from +8 up or from −8 down
# [16] = PSAC antagonists in infected red cells, primary screen, cell-based, P. falciparum Indochina, OD700, 18 h (AID 1157); conditions: P. falciparum Indochina infected erythrocytes, osmotic lysis OD700, 18 h; higher = more signal, called active from +8 up or from −8 down
# [17] = modulators of S6 phosphorylation in cells, primary screen, cell-based, A549, cytoblot, luminescence, serum-stimulated (AID 1158); conditions: A549 phospho-S6 cytoblot, 5 h, higher = more signal;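 note: serum-stimulated A549 lung adenocarcinoma cells; signal is phosphorylated S6 detected by cytoblot immunostaining with HRP secondary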
# [18] = target: NADPH oxidase 2 (Homo sapiens) (UniProt P04839); experiment: NOX2-dependent H2O2 signal modulators, primary screen, NOX inhibitor project, cell-based, HEK293-NOX2, PMA-stimulated, Amplex Red fluorescence (AID 1159); conditions: 45 min, higher = more signal, called active from +8 up or from −8 down; note: test concentration not given here
# NADPH oxidase 2 (Homo sapiens), sequence (P04839 whole entry, looked up): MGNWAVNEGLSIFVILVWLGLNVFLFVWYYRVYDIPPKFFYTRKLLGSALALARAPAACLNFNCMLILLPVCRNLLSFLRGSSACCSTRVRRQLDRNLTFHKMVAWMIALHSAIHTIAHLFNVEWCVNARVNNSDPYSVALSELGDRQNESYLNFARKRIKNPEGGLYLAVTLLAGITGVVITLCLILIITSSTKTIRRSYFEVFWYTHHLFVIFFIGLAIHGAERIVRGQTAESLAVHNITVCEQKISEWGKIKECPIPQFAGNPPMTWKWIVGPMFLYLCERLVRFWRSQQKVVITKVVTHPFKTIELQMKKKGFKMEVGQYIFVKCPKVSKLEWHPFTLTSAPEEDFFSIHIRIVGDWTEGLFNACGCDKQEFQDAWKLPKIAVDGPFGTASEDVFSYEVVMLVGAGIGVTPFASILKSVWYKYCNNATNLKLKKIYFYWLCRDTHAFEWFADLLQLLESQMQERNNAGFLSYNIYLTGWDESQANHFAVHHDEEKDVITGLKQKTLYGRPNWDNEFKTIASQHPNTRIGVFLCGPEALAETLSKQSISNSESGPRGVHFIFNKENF
# [19] = target: NADPH oxidase 4 (Homo sapiens) (UniProt Q9NPH5); experiment: NOX4-dependent H2O2 signal modulators, primary screen, NOX inhibitor project, cell-based, HEK293-NOX4, tetracycline-induced, Amplex Red fluorescence (AID 1160); conditions: 45 min, higher = more signal, called active from +8 up or from −8 down
# NADPH oxidase 4 (Homo sapiens), sequence (Q9NPH5 whole entry, looked up): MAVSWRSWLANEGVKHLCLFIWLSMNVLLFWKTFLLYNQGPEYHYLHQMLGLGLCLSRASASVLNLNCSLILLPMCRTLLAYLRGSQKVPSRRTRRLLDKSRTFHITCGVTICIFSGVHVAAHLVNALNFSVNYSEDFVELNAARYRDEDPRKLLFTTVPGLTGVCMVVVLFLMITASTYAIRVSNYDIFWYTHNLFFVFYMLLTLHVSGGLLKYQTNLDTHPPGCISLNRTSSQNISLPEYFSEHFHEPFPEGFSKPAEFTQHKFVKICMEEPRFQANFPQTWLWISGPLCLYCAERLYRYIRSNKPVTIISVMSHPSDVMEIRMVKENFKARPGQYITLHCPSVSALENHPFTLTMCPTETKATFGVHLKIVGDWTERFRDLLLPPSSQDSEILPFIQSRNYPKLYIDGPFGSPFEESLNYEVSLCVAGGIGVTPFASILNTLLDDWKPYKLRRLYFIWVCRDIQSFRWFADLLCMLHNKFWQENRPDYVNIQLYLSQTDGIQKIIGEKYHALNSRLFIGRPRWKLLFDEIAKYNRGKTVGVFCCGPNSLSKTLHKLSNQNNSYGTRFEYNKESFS
# [20] = target: NADPH oxidase 5 (Homo sapiens) (UniProt Q96PH1); experiment: NOX5-dependent H2O2 signal modulators, primary screen, NOX inhibitor project, cell-based, HEK293-NOX5, Amplex Red fluorescence (AID 1161); conditions: HEK293-NOX5, ionomycin, 45 min, higher = more signal
# NADPH oxidase 5 (Homo sapiens), sequence (Q96PH1 whole entry, looked up): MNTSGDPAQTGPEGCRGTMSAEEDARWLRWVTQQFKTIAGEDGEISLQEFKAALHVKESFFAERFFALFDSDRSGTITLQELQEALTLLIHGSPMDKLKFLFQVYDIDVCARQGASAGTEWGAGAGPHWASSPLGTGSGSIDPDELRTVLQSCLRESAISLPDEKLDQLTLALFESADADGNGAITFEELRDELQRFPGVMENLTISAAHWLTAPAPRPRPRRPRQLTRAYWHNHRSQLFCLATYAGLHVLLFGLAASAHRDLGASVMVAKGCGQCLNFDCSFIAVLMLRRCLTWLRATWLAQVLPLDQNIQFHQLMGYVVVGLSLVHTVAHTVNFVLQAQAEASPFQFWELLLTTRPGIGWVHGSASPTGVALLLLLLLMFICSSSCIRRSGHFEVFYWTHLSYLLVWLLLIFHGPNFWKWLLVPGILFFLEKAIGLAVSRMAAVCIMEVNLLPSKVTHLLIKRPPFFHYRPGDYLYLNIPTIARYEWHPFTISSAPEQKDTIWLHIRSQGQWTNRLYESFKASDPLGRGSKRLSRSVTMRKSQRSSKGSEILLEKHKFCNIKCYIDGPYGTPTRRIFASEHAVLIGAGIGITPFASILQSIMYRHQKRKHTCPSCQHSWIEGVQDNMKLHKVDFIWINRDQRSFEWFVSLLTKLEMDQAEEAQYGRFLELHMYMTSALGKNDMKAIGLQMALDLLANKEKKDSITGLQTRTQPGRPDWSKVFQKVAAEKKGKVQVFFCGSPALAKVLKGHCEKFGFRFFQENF
SMILES,composite z-score [1],z-score [2],z-score [3],z-score [4],z-score [5],composite z-score [6],composite z-score [7],composite z-score (Torsin-1A (Homo sapiens) [8]),composite z-score (Torsin-1A (Homo sapiens) [9]),composite z-score [10],z-score [11],composite z-score [12],z-score [13],z-score [14],z-score [15],z-score [16],z-score [17],z-score [18],z-score [19],z-score [20]
CC(C)=NO[C@@H](C)c1cc(-c2c(C)cc(C)cc2C)no1,-0.278,-2.11 (inactive),-1.37 (inactive),1.49 (inactive),-0.49 (inactive),0.186,-0.128,0.0381,-0.281,-0.104,-2.27 (inactive),-0.278,0.944 (inactive),0.371 (inactive),1.37 (inactive),-1.23 (inactive),0.702,-0.639 (inactive),-1.28 (inactive),-1.13
CO[C@H]1COC(=O)CC=C[C@@H](C)COC(=O)[C@H](CCSC)NC(=O)CC=C[C@@H]1C,0.748 and 0.382,-1.11 (inactive) and -1.94 (inactive),-0.2 (inactive),-0.473 (inactive) and 0.882 (inactive),-0.367 (inactive) and -0.742 (inactive),-0.909 and -1.04,-0.0645 and -0.341,3.27 and 3.04,3.74 and 3.09,1.74 and 2.35,-0.949 (inactive) and -0.0368 (inactive),-0.188 and 0.32,-0.304 (inactive) and 0.171 (inactive),-0.237 (inactive) and 0.588 (inactive),-0.425 (inactive) and -0.189 (inactive),0.256 (inactive) and -0.0409 (inactive),0.676 and 0.163,1.07 (inactive) and -1.99 (inactive),-0.824 (inactive) and 0.413 (inactive),-0.812 and -0.479
CCC[C@@H]1C[C@@]1(CCC)[C@@H](NC(=O)c1ccc(-c2ccccc2)cc1)c1cccc(Cl)c1,0.585 and -0.0434,-2.34 (inactive) and -1.18 (inactive),-0.439 (inactive) and -0.623 (inactive),0.394 (inactive) and -0.568 (inactive),0.0069 (inactive) and -0.151 (inactive),-0.475 and 0.378,1.13 and -0.0011,0.286 and -0.411,0.322 and 0.104,-0.032 and -0.684,-2.52 (inactive) and -0.473 (inactive),2.19 and 0.345,2.33 (inactive) and 6.65 (inactive),0.011 (inactive) and 0.853 (inactive),0.364 (inactive) and 0.0717 (inactive),0.446 (inactive) and 0.691 (inactive),-0.366 and -0.0422,-1.8 (inactive) and -1.74 (inactive),-2.39 (inactive) and -5.23 (inactive),-1.31 and -1.93
C=CC[C@H](O)c1ccc(OCCO)cc1,-0.0223 and -0.614,-1.36 (inactive) and -0.878 (inactive),-0.809 (inactive) and -0.0923 (inactive),-0.925 (inactive) and 0.18 (inactive),-0.506 (inactive) and -0.0908 (inactive),-0.893 and -1.41,-0.0371 and -0.497,-0.646 and -1.69,-0.0897 and -1.66,-0.125 and 0.891,-0.349 (inactive) and -0.895 (inactive),-0.017 and -0.491,0.965 (inactive) and 1.27 (inactive),0.396 (inactive) and -0.262 (inactive),-0.0706 (inactive) and -0.94 (inactive),0.475 (inactive) and 0.084 (inactive),0.263 and 0.368,-0.317 (inactive) and -0.425 (inactive),-0.103 (inactive) and 0.574 (inactive),0.811 and 0.51
CO[C@@H]1COC(=O)CC=C[C@H](C)[C@@H](NS(=O)(=O)c2ccc(C)cc2)COC(=O)CC=C[C@@H]1C,0.123 and 0.0913,-0.142 (inactive) and -0.867 (inactive),-0.675 (inactive) and -1.19 (inactive),-0.743 (inactive) and 0.42 (inactive),-0.881 (inactive) and 0.764 (inactive),0.167 and 0.162,-0.159 and -0.179,0.318 and 2.3,0.505 and 1.55,1.43 and 2.1,0.578 (inactive) and 0.567 (inactive),-0.186 and 0.0492,0.614 (inactive) and 0.595 (inactive),0.281 (inactive) and -0.12 (inactive),-0.153 (inactive) and 0.571 (inactive),0.401 (inactive) and 0.367 (inactive),-0.3 and -0.484,0.0381 (inactive) and 0.541 (inactive),0.724 (inactive) and 0.493 (inactive),0.423 and 0.277
